Assay results reported in PubChem BioAssay (Tox21).
Several values for one entry are separate records, joined by “and”; a condition that tells them apart may be missing. Equal values may be shown once. Results filed as inconclusive are left out. A call without a number means that no potency is given here. A structure can be active in one record and inactive in another. Activity calls are given as the source filed them. Unless noted, calls come from the whole dose curve; as a rule, active = well fitted curve in the direction sought with a large enough effect in the repeat runs; inconclusive = weak or mixed curves; inactive = no such curve, though single readings can be large; an effect the other way counts as inactive or inconclusive.

How the values were obtained:
[1] = qHTS assay to identify small molecule agonists of the RXR signaling pathway - cell viability counter screen (AID 1159529); note: nearly all actives have a fitted effect of over 50% in size; note: potency is the fitted concentration of half-maximal effect
Outline: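 Counter screen: CellTiter-Glo luminescence. Cells: RXR-alpha-UAS-bla HEK 293T. Medium: 2% charcoal-stripped FBS. Treatment: 16 h, 37 C. Reagent incubation: 30 min, RT.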

[2] = qHTS assay to identify small molecule antagonists of the retinoid acid receptor (RAR) signaling pathway - cell viability counter screen (AID 1159551); note: nearly all actives have a fitted effect of over 35% in size; note: potency is the fitted concentration of half-maximal effect
Outline: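 Cytotoxicity counter screen in C3RL4 cells: 6 h compound exposure with 1 uM retinol (final), viability from cellular ATP by luminescence.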

[3] = qHTS assay to identify small molecule agonists of the retinoic acid receptor (RAR) signaling pathway (AID 1159553); note: potency is the fitted concentration of half-maximal effect
Outline: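 Agonist activity was scored in C3RL4 cells bearing a retinoic acid response element luciferase construct. Cells were treated with compounds for 6 hr at 37 C, and luciferase signal was measured as luminescence.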

[4] = qHTS assay to identify small molecule antagonists of the estrogen related receptor (ERR) signaling pathway from Tox21 library - cell viability counter screen (AID 1224834); note: nearly all actives have a fitted effect of over 30% in size; note: potency is the fitted concentration of half-maximal effect
Outline: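 Cytotoxicity of test substances is gauged in the same ERR cells used for the antagonist screen, after 17.5 h of compound treatment at 37 C, by CellTiter-Fluor fluorescence measured after 30 min.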

[5] = molecular target: Luciferin 4-monooxygenase (Photinus pyralis) (UniProt P08659); test: qHTS assay to identify small molecule inhibitors of firefly luciferase (AID 1224835); note: nearly all actives have a fitted effect of over 25% in size; note: potency is the fitted concentration of half-maximal effect
Luciferin 4-monooxygenase (Photinus pyralis), sequence (P08659 whole entry, looked up): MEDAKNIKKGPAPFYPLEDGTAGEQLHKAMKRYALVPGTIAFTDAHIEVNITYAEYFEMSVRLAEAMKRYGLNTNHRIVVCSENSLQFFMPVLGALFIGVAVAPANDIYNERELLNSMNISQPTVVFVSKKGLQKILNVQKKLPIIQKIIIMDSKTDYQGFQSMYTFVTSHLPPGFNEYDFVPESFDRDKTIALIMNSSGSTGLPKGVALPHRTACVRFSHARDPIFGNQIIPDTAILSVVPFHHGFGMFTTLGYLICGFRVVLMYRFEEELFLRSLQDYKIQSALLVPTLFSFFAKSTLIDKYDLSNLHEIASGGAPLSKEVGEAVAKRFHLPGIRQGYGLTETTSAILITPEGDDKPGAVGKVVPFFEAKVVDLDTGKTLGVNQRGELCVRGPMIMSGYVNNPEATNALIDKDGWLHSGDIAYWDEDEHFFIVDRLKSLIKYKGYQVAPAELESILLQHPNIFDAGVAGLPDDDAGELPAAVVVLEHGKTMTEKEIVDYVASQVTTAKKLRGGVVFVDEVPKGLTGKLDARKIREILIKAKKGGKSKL
Outline: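 Quantitative HTS format; KM concentrations of both substrates. Purified P. pyralis FLuc activity quantified from luminescence images.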

[6] = qHTS assay to identify small molecule agonists of the constitutive androstane receptor (CAR) signaling pathway - cell viability counter screen (AID 1224836); note: nearly all actives have a fitted effect of over 45% in size; note: potency is the fitted concentration of half-maximal effect
Outline: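 Double-stable HepG2 hepatoma cells (hCAR plus CYP2B6-2.2kb) are treated for 23 h at 37 C with test compounds in 15-point concentration series. PK11195 at 0.75 uM final is co-added. Cell viability is quantified by CellTiter-Fluor.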

[7] = qHTS assay to identify small molecule antagonists of the constitutive androstane receptor (CAR) signaling pathway - cell viability counter screen (AID 1224837); note: nearly all actives have a fitted effect of over 45% in size; note: potency is the fitted concentration of half-maximal effect
Outline: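 Multiplexed cytotoxicity read-out for the CAR antagonist screen: double-stable HepG2-CYP2B6-hCAR cells co-treated with 50 nM CITCO (final) and compound over 15 concentrations, incubated 23 hr, then assessed by CellTiter-Fluor fluorescence.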

[8] = molecular target: Nuclear receptor subfamily 1 group I member 3 (Homo sapiens) (UniProt Q14994); test: qHTS assay to identify small molecule antagonists of the constitutive androstane receptor (CAR) signaling pathway (AID 1224838); note: nearly all actives have a fitted effect of over 40% in size; note: potency is the fitted concentration of half-maximal effect
Nuclear receptor subfamily 1 group I member 3 (Homo sapiens), sequence (Q14994 whole entry, looked up): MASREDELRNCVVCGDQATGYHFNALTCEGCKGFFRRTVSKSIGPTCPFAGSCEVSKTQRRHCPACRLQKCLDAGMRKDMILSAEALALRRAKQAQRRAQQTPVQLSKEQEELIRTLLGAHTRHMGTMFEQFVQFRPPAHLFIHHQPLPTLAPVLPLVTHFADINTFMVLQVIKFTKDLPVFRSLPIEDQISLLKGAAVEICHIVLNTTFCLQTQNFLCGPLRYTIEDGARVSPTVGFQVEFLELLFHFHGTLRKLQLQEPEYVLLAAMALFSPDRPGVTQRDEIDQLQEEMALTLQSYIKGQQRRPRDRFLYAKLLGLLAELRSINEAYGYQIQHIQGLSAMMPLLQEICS
Outline: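 Compounds were titrated across 15 concentrations onto HepG2 cells double-stably expressing hCAR and a CYP2B6-2.2kb reporter, together with 50 nM CITCO (final). After 24 h at 37 C, luciferase activity was measured by luminescence.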

[9] = molecular target: Thyrotropin receptor (Homo sapiens) (UniProt P16473); test: qHTS assay to identify small molecule agonists of the thyroid stimulating hormone receptor (TSHR) signaling pathway (AID 1224843; calls by dose curve; note: nearly all actives have a fitted effect of over 45% in size; note: potency is the fitted concentration of half-maximal effect)
Thyrotropin receptor (Homo sapiens), sequence (P16473 whole entry, looked up): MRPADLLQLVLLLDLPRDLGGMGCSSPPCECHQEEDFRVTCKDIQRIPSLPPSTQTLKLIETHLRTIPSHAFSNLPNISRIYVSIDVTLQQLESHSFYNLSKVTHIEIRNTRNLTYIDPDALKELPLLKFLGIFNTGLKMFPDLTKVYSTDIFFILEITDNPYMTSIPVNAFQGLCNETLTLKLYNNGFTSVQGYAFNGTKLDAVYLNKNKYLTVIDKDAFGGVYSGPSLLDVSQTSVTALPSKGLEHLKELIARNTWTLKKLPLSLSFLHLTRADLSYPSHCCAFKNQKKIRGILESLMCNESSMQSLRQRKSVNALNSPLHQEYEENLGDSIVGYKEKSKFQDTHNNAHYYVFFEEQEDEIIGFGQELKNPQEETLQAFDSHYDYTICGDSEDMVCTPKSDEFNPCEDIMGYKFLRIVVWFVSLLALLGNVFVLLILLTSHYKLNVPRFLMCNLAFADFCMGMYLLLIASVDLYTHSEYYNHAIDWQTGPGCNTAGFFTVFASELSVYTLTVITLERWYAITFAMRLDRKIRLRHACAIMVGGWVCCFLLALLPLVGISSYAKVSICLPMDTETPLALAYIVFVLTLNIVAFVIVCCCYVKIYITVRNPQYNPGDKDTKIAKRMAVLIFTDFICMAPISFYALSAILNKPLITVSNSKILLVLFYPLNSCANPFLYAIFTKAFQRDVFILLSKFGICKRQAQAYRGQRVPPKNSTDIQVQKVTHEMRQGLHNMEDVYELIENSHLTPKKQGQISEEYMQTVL
Outline: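 Cell line HEK293 with TSHR; density 800/well. Exposure 30 min RT. Readout HTRF cAMP (cAMP-d2/anti-cAMP-cryptate), 1 h RT before reading.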

[10] = molecular target: Nuclear receptor subfamily 1 group I member 3 (Homo sapiens) (UniProt Q14994); test: qHTS assay to identify small molecule agonists of the constitutive androstane receptor (CAR) signaling pathway (AID 1224839); note: nearly all actives have a fitted effect of over 15% in size; note: potency is the fitted concentration of half-maximal effect
Outline: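 Readout: firefly luciferase luminescence via ONE-Glo. System: HepG2 double-stable for hCAR and CYP2B6-2.2kb. Conditions: 15-point compound titration, PK11195 at 0.75 uM final, 24 h incubation.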

[11] = qHTS assay to identify small molecule antagonists of the retinoic acid receptor (RAR) signaling pathway (AID 1159552; note: nearly all actives have a fitted effect of over 50% in size; note: potency is the fitted concentration of half-maximal effect)
Outline: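 Antagonism of retinol-induced RARE reporter activity was measured in C3RL4 cells. Exposure to compounds and 1 uM final retinol lasted 6 hr at 37 C, with luminescence as endpoint.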

[12] = qHTS assay to identify small molecule agonists of the estrogen related receptor signaling pathway with the pleiotropic PPARgamma coactivator (PGC) from Tox21 10K library (AID 1224842); note: nearly all actives have a fitted effect of over 15% in size
Outline: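 PGC/ERR reporter cells (NTP line) were seeded 2,000 per well, rested 6 h at 37 C/5% CO2, then pin-dosed with compounds in DMSO for 18 h at 37 C; luciferase read by One-Glo luminescence after 30 min at room temperature.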

[13] = qHTS assay to identify small molecule antagonists of the estrogen related receptor signaling pathway with the pleiotropic PPARgamma coactivator (PGC) from Tox21 10K library (AID 1224841; call rule not given here; note: actives are mostly falling curves and most rising ones were filed inactive; nearly all actives have a fitted effect of over 50% in size; note: potency is the fitted concentration of half-maximal effect)
Outline: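 Antagonism in this quantitative HTS is taken from loss of luciferase signal in PGC/ERR cells. Cells (2,000/well) are treated with compounds in DMSO after a 6 h settling period and read by One-Glo luminescence after 18 h.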

[14] = qHTS assay to identify small molecule antagonists of the estrogen related receptor signaling pathway with the pleiotropic PPARgamma coactivator (PGC) from Tox21 10K library - cell viability counter screen (AID 1224840; active = well fitted cell-killing curve with a large enough effect in the repeat runs, not every such curve was filed as active; note: nearly all actives have a fitted effect of over 40% in size; note: potency is the fitted concentration of half-maximal effect)
Outline: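 Step one, plate 2,000 PGC/ERR cells per well; step two, incubate 6 h at 37 C/5% CO2; step three, pin-transfer compounds; step four, incubate 17.5 h; step five, add CellTiter-Fluor and read fluorescence after 30 min.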

SMILES | Potency [1] | Potency [2] | Potency [3] | Potency [4] | Potency [5] | Potency [6] | Potency [7] | Potency [8] | Potency [9] | Potency [10] | Potency [11] | Potency [12] | Potency [13] | Potency [14]
NC(=O)CC[C@@H]1NC(=O)[C@H](Cc2ccccc2)NC(=O)[C@H](Cc2ccc(O)cc2)NC(=O)CCSSC[C@@H](C(=O)N2CCC[C@H]2C(=O)N[C@@H](CCCN=C(N)N)C(=O)NCC(N)=O)NC(=O)[C@H](CC(N)=O)NC1=O | inactive | inactive | inactive | inactive | inactive | inactive | inactive | inactive | inactive | – | – | – | – | –
O=C(Oc1ccccc1)c1ccccc1C(=O)Oc1ccccc1 | inactive | inactive | inactive | – | inactive | inactive | inactive | inactive | – | inactive | – | – | – | –
CCCCCCCCNC(C)C(O)c1ccc(SC(C)C)cc1 (configuration not stated) | 9.52 µM (active) | 26.6 µM (active) | – | – | inactive | 29.8 µM (active) | 29.8 µM (active) | – | – | – | 13.3 µM (active) | inactive | – | –
Nc1nc2ccccc2n1Cc1ccc(F)cc1 | inactive | inactive | – | – | inactive | – | – | inactive | inactive | 15 µM (active) | inactive | – | inactive | –
CCCCCCCCCCC=O | inactive | inactive | inactive | inactive | inactive | inactive | inactive | – | inactive | – | – | inactive | inactive | inactive
Oc1ccc(N=Nc2ccccc2)cc1 | inactive | inactive | 2.47 µM (active) | 49.2 µM (active) | 9.06 µM (active) | – | – | inactive | 49.2 µM (active) | 27.7 µM (active) | – | – | – | –
CCOC(=O)O[C@]1(C(=O)OCCl)CC[C@H]2[C@@H]3CCC4=CC(=O)C=C[C@]4(C)[C@H]3[C@@H](O)C[C@@]21C | inactive | inactive | – | – | inactive | inactive | inactive | – | inactive | – | inactive | – | – | inactive
CCCCC(CC)COP(=O)(O)OCC(CC)CCCC (configuration not stated) | inactive | inactive | inactive | 48.6 µM (active) | – | inactive | inactive | inactive | – | inactive | – | – | 27.4 µM (active) and 21.7 µM (active) | –
CN(C/C=C/C#CC(C)(C)C)Cc1cccc2ccccc12 | 7.56 µM (active) | inactive | inactive | – | inactive | inactive | inactive | inactive | inactive | – | – | – | – | inactive
CCCCCCCCOC(=O)c1ccc(O)cc1 | 43.5 µM (active) and inactive | inactive | – | – | – | inactive | inactive | inactive | inactive | – | inactive | – | – | inactive
O=C1c2ccccc2Cc2ccccc21 | inactive | inactive | – | – | inactive | inactive | inactive | inactive | inactive | 21.8 µM (active) | inactive | – | – | –
CC1=NC(C)OC1C (configuration not stated) | inactive | inactive | inactive | inactive | inactive | inactive | inactive | inactive | inactive | inactive | – | – | – | inactive
COC(=O)c1cc(Cl)ccc1OC | inactive | inactive | – | inactive | inactive | inactive | inactive | inactive | inactive | inactive | – | – | – | –
C1CCCC1 | inactive | inactive | – | inactive | inactive | inactive | inactive | inactive | inactive | inactive | – | – | inactive | inactive
CCCCCCCCCCCC[N+](C)(C)CCCCCCCCCCCC | 15.5 µM (active) | 43.3 µM (active) | – | 27.3 µM (active) | 79.6 µM (active) | 27.3 µM (active) | 24.3 µM (active) | 27.3 µM (active) | 24.3 µM (active) | inactive | – | inactive | – | 27.3 µM (active)
CNC(=O)c1ccccc1 | inactive | inactive | – | inactive | inactive | inactive | inactive | – | inactive | – | – | – | – | inactive
CCCC/C=C/CCCCO | inactive | inactive | – | inactive | inactive | inactive | inactive | – | inactive | – | – | – | – | inactive
C=CC(=O)OCC(CO)(COC(=O)C=C)COC(=O)C=C | 13.9 µM (active) and 12.3 µM (active) | 61.3 µM (active) | – | – | inactive | 13.7 µM (active) and 54.5 µM (active) | 9.72 µM (active) and 24.3 µM (active) | – | 6.13 µM (active) and 9.69 µM (active) | – | – | inactive | 13.7 µM (active) and 24.3 µM (active) | 6.13 µM (active) and 12.2 µM (active)
C/C=C1/C(=O)C[C@H]2[C@@H]3CCC4=CC(=O)CC[C@]4(C)[C@H]3CC[C@]12C | inactive | inactive | – | 60.9 µM (active) | inactive | – | – | inactive | – | 8.61 µM (active) | – | – | – | –
C[C@]12CCC(=O)C=C1CC[C@@H]1[C@@H]2[C@@H](O)C[C@@]2(C)[C@H]1CC[C@]2(O)C(=O)COC(=O)CCC(=O)O | inactive | inactive | – | inactive | inactive | inactive | inactive | – | inactive | – | – | – | – | inactive
O=C(c1ccc(O)cc1O)c1ccc(O)cc1O | inactive | inactive | – | – | 40 µM (active) and 44.8 µM (active) | inactive | inactive | inactive | inactive | inactive | – | – | – | inactive
CCCCC(CC)CN=C(N)NC(N)=NCCCCCCN=C(N)NC(N)=NCC(CC)CCCC (configuration not stated) | 8.49 µM (active) | 29.8 µM (active) | – | 11.9 µM (active) | inactive | 26.6 µM (active) | 23.7 µM (active) | – | – | – | – | inactive | – | 16.8 µM (active)
CCCCCCCCCCCCCCCC(=O)OC[C@H](O)[C@H]1OC(=O)C(O)=C1O | 38.9 µM (active) | inactive | – | – | 63.3 µM (active) | inactive | inactive | inactive | inactive | inactive | – | inactive | inactive | inactive
CS(=O)(=O)CCNCc1ccc(-c2ccc3ncnc(Nc4ccc(OCc5cccc(F)c5)c(Cl)c4)c3c2)o1 | 16.9 µM (active) | inactive | – | 6.68 µM (active) | inactive | – | – | inactive | inactive | inactive | – | inactive | – | 33.5 µM (active)
